CF NFkB block: inhibitors of cystic fibrosis induced NF-kB | KKLEB NF-kB-GFP reporter, PAF-induced, GFP fluorescence overnight | inhibition, % at 5 µM | actives 0.86% (n = 360,000) | AID 588850;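 active means at least 50% inhibition at 5 µM, scaled per plate between neutral and stimulator controls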;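 further: PAF is a Pseudomonas aeruginosa culture filtrate used as stimulus; plate controls were PAF-stimulated DMSO wells for no effect and unstimulated DMSO wells for full effect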
LGR2 antag: inhibitors of bursicon-induced Drosophila LGR2 receptor cAMP signaling; HEK293 LGR2, CRE-luciferase, bursicon-stimulated, 4 h; actives 0.35% (n = 380,000); inhibition, % at 9.99 µM; AID 720647;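 active means drop in luminescence signal, shown as inhibition above about 50% in the replicate tests, limit read from the data, passing the limit was not always enough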;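 further: agonist challenge used bursicon conditioned medium at about half maximal strength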
PAX8 inh HTS: lowers PAX8-driven luciferase in RMG-I cells | RMG-I TPO-luciferase reporter, SteadyGlo, 24 h | inhibition, % at 12.6 µM | actives 1.2% (n = 360,000);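 active means mean replicate inhibition at least 60% with every replicate also reaching 60%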;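 further: luciferase light reporting Pax8 driven TPO promoter activity; plate controls were median of neutral control wells for no effect and mitoxantrone controls for full effect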
Shn3 inh set2: reduces Shn3 3'UTR luciferase signal in osteoblasts | Clone20 osteoblast Shn3 3'UTR firefly luciferase, 24 h | inhibition, % at 12.5 µM | actives 0.52% (n = 360,000) | AID 588674;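 active means mean inhibition of at least 75% with every replicate also reaching 75%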;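 further: 0% = median of neutral control wells and 100% = pilot-screen positive control compound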
EWS-Fli block: inhibitors of EWS/Fli oncoprotein transcriptional activity | A673 NR0B1-luciferase reporter, viability-normalised | inhibition, % at 12.6 µM | actives 0.67% (n = 350,000);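 active means mean inhibition of at least 50% after viability correction, with every replicate also passing that limit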;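 further: firefly luciferase signal divided by Alamar Blue viability fluorescence both relative to DMSO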
KKLEB cytotox: CF airway cell cytotoxicity counter-screen; activity change (cytotoxicity), % at 5 µM; KKLEB CF airway cells viability, ATPlite luminescence, overnight; hits give low values; cells stimulated with P. aeruginosa culture filtrate; actives 0.36% (n = 360,000); AID 602141;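 active means corrected activity change at or below -50% at 5 µM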
Numbers without * were called inactive; x = no result shown. An excerpt weighted towards active compounds, which were near 2% of everything screened.

SMILES	CF NFkB block	LGR2 antag	PAX8 inh HTS	Shn3 inh set2	EWS-Fli block	KKLEB cytotox
CN(C)c1ccc(/C=C2\SC(N3CCCCC3)=NC2=O)cc1	-16	45	-18	-9	51*	-11
C[C@H](CO)N1C[C@H](C)[C@@H](CN(C)C(=O)Nc2cccc3ccccc23)OCCCC[C@H](C)Oc2ccc(NS(C)(=O)=O)cc2C1=O	x	-1	6	x	-2	x
O=[N+]([O-])c1cc(Br)c(Nc2ccccc2)c([N+](=O)[O-])c1	44	-16	84*	29	30	-17
C[C@H](CO)N1C[C@H](C)[C@H](CN(C)S(=O)(=O)c2ccc(F)cc2)Oc2ncc(-c3ccncc3)cc2C1=O	x	2	17	x	-140	x
C[C@H]1CCCCO[C@H](CN(C)C(=O)CCCN(C)C)[C@@H](C)CN([C@@H](C)CO)C(=O)c2cc(NC(=O)c3ccccc3)ccc2O1	x	14	9	x	-1	x
O=C(Cc1ccccn1)NCC[C@H]1CC[C@@H](NC(=O)Nc2ccc(F)cc2)[C@H](CO)O1	x	-9	-1	x	-4	x
CCOc1ccc(N(C)S(=O)(=O)c2ccc(-c3cc(C)no3)s2)cc1	-5	1	24	13	55*	-12
Nc1nc2ccccc2n1C(=O)c1ccccc1	-12	33	6	9	61*	-13
O=C(C[C@@H]1C[C@H]2c3cc(NC(=O)Cc4ccncc4)ccc3O[C@H]2[C@@H](CO)O1)NCc1ccc(-c2ccccc2)cc1	x	6	43	x	30	x
Cn1c(=N)n(CC(=O)c2ccc(Br)cc2)c2ccccc21	-6	-104	-35	-18	10	-21
C[C@]12CCC3C(CC[C@H]4CC(O)CC[C@]34C)C1CC/C2=N/NC(=O)c1ccncc1 (stereo partly specified)	-4	7	0	25	53*	12
COc1ccc(NC(=O)CSc2ccccn2)cc1OC	-9	x	x	4	x	-1
Cc1cccc(S(=O)(=O)N2CCCCN3[C@H](CO)[C@H](c4ccc(C#CC(C)C)cc4)[C@H]3C2)c1	x	7	78*	x	17	x
O=[N+]([O-])c1cccc(S(=O)(=O)Nc2nc3ccccc3nc2Nc2cccc(S(=O)(=O)N3CCCCC3)c2)c1	61*	34	9	25	22	-55*
O=C1c2ccccc2C(=O)C1c1ccc2ccccc2n1	-185	x	x	27	x	-68*
COc1ccc(-c2cnnc(N/N=C/c3ccc(-c4ccc([N+](=O)[O-])cc4)o3)n2)cc1	-4	-5	12	4	53*	-11
CCS(=O)(=O)Nc1ccc2c(c1)C(=O)N(C)C[C@@H](OC)[C@H](C)CN(C(=O)NC(C)C)[C@H](C)CO2	x	-17	x	x	-10	x
C[C@H](CO)N1C[C@H](C)[C@@H](CN(C)C(=O)Nc2ccc(C(F)(F)F)cc2)OCCCC[C@H](C)Oc2ccc(NC(=O)Nc3ccc(C(F)(F)F)cc3)cc2C1=O	x	-1	49	x	4	x
C=C1C(=O)O[C@H]2[C@@H]1CC/C(CO)=C\CC[C@@]1(C)O[C@@H]21	x	x	83*	x	11	x
NC(=S)NN=Cc1nccc2c(C(F)(F)C(F)(F)C(F)(F)F)cccc12	38	12	75*	83	37	-20
CN(c1ccccc1)S(=O)(=O)c1ccc(NC(=O)c2nc(S(C)(=O)=O)ncc2Cl)cc1	108*	10	133*	99*	58*	-29
O=[N+]([O-])c1ccc2nc(SCc3cn4cccnc4n3)[nH]c2c1	2	7	11	15	-39	-12
Cn1c(CCN2CCCC2)nc2cc(NS(=O)(=O)c3ccc(Cl)cc3)ccc21	38	8	101*	-3	29	-24

Assay outcomes deposited in PubChem BioAssay by several laboratories.
